# Results as given in PubChem BioAssay (Tox21).
# Where “and” joins values, the source holds several entries; their conditions need not be identical. Equal entries are not always repeated. Inconclusive results are not listed. Entries that show only a call come without a potency. Some compounds were tested as several samples or in several runs, with calls that do not always agree. Calls of active or inactive are those of the source. Unless noted, calls come from the whole dose curve; as a rule, active = well fitted curve in the direction sought with a large enough effect in the repeat runs; inconclusive = weak or mixed curves; inactive = no such curve, though single readings can be large; an effect the other way counts as inactive or inconclusive.
# How the values were obtained:
# [1] = qHTS assay to identify small molecule agonists of the RXR signaling pathway - cell viability counter screen (AID 1159529); note: nearly all actives have a fitted effect of over 50% in size;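 for activity change, negative = cytotoxicity: HEK 293T cells carrying an RXR-alpha UAS beta-lactamase reporter; series mostly up to about 77 µM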
# Summary of the method: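 Same-well viability check after the LiveBLAzer FRET read: CellTiter-Glo added, luminescence measured after 30 min at room temperature. Reporter HEK 293T cells had been treated with compounds for 16 hr following a 5 hr preincubation.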
# [2] = qHTS assay to identify small molecule antagonists of the retinoid acid receptor (RAR) signaling pathway - cell viability counter screen (AID 1159551); note: nearly all actives have a fitted effect of over 35% in size
# Summary of the method: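 ATP-based viability, C3RL4 cells, 6 h at 37 C with 1 uM final retinol co-added after compound; luminescence read 30 min post CellTiter-Glo, RT.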
# [3] = qHTS assay to identify small molecule antagonists of the estrogen related receptor (ERR) signaling pathway from Tox21 library - cell viability counter screen (AID 1224834); note: nearly all actives have a fitted effect of over 30% in size
# Summary of the method: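 Compounds in DMSO were pinned onto ERR cells that had been incubated for 6 h, and the plates were held at 37 C for 17.5 h. CellTiter-Fluor reagent was then added and fluorescence was measured after 30 min.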
# [4] = qHTS assay to identify small molecule agonists of the constitutive androstane receptor (CAR) signaling pathway - cell viability counter screen (AID 1224836); note: nearly all actives have a fitted effect of over 45% in size; for viability change, negative = cytotoxic: series mostly up to about 92 µM
# Summary of the method: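 Compound titrations (15 concentrations) went onto HepG2-CYP2B6-hCAR cells 4 h after seeding, alongside PK11195 at a final 0.75 uM; a 23 h, 37 C/5% CO2 incubation preceded CellTiter-Fluor viability measurement.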
# [5] = qHTS assay to identify small molecule antagonists of the constitutive androstane receptor (CAR) signaling pathway - cell viability counter screen (AID 1224837); note: nearly all actives have a fitted effect of over 45% in size; for activity change, negative = cytotoxicity: series mostly up to about 92 µM
# Summary of the method: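 Cells are seeded, rested 4 hr at 37 C/5% CO2, dosed with compound (15-point series) and 50 nM CITCO, incubated a further 23 hr, and then CellTiter-Fluor reagent is added before fluorescence is read. The line is HepG2 with stable hCAR and CYP2B6-2.2kb.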
# [6] = qHTS assay to identify small molecule antagonists of the estrogen related receptor signaling pathway with the pleiotropic PPARgamma coactivator (PGC) from Tox21 10K library - cell viability counter screen (AID 1224840; active = well fitted cell-killing curve with a large enough effect in the repeat runs, not every such curve was filed as active; note: nearly all actives have a fitted effect of over 40% in size)
# Summary of the method: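 Cell viability is measured by CellTiter-Fluor fluorescence in PGC/ERR cells that receive compounds after a 6-hour attachment period and are then incubated 17.5 hours at 37 C.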
# [7] = qHTS assay to identify small molecule antagonists of the retinoic acid receptor (RAR) signaling pathway (AID 1159552; note: nearly all actives have a fitted effect of over 50% in size)
# Summary of the method: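 Readout: luciferase luminescence, 30 min post-reagent at RT. Setup: C3RL4 RARE reporter cells, compounds plus retinol 1 uM final, 6 hr incubation at 37 C and 5% CO2.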
# [8] = qHTS assay to identify small molecule agonists of the retinoic acid receptor (RAR) signaling pathway (AID 1159553)
# Summary of the method: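 Quantitative high-throughput format: the Tox21 10K library was tested on C3RL4 RARE-luciferase cells for 6 hr at 37 C and 5% CO2, with luminescence measured after a 30 min room-temperature reagent step.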
# [9] = target: Luciferin 4-monooxygenase (Photinus pyralis) (UniProt P08659); experiment: qHTS assay to identify small molecule inhibitors of firefly luciferase (AID 1224835); note: nearly all actives have a fitted effect of over 25% in size
# Summary of the method: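 Inhibition of purified Photinus luciferase is measured by luminescence. Substrate levels (D-luciferin, ATP) sit at their KM values. Each compound is tested in a concentration series.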
# [10] = target: Nuclear receptor subfamily 1 group I member 3 (Homo sapiens) (UniProt Q14994); experiment: qHTS assay to identify small molecule antagonists of the constitutive androstane receptor (CAR) signaling pathway (AID 1224838);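 note: HepG2 cells stably expressing hCAR with CYP2B6 luciferase reporter stimulated by CITCO; nearly all actives have a fitted effect of over 40% in size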
# Summary of the method: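 Luminescence from a CYP2B6-2.2kb promoter reporter in hCAR-expressing HepG2 cells reflects CAR signaling. Cells received compounds at 15 concentrations and 50 nM CITCO (final), then incubated 24 h at 37 C/5% CO2.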
# [11] = target: Nuclear receptor subfamily 1 group I member 3 (Homo sapiens) (UniProt Q14994); experiment: qHTS assay to identify small molecule agonists of the constitutive androstane receptor (CAR) signaling pathway (AID 1224839); note: nearly all actives have a fitted effect of over 15% in size
# Summary of the method: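 In this screen, CAR-driven CYP2B6 promoter activity is measured by luminescence in HepG2-CYP2B6-hCAR cells after 24 h with test compounds and 0.75 uM PK11195 (final concentration).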
# [12] = qHTS assay to identify small molecule agonists of the estrogen related receptor signaling pathway with the pleiotropic PPARgamma coactivator (PGC) from Tox21 10K library (AID 1224842); note: nearly all actives have a fitted effect of over 15% in size
# Summary of the method: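 Luminescence from One-Glo (30 min, room temperature) measured after PGC/ERR cells had 18 h at 37 C with pinned compound (23 nL in DMSO). Cells had been seeded at 2,000 per well and pre-incubated 6 h.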
# [13] = target: Thyrotropin receptor (Homo sapiens) (UniProt P16473); experiment: qHTS assay to identify small molecule agonists of the thyroid stimulating hormone receptor (TSHR) signaling pathway (AID 1224843; calls by dose curve; note: nearly all actives have a fitted effect of over 45% in size)
# Summary of the method: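 A cell-based cAMP HTRF format was run in TSHR-transfected HEK293 cells, 800 per well. Treatment: 30 min, room temperature. Detection: 1 h with labelled cAMP and anti-cAMP cryptate. Concentration-response over 15 points, three replicates.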
# [14] = qHTS assay to identify small molecule antagonists of the estrogen related receptor signaling pathway with the pleiotropic PPARgamma coactivator (PGC) from Tox21 10K library (AID 1224841; call rule not given here; note: actives are mostly falling curves and most rising ones were filed inactive; nearly all actives have a fitted effect of over 50% in size)
# Summary of the method: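 Cells stably carrying the PGC/ERR reporter, seeded at 2,000 per well, received pin-transferred compounds 6 h post-plating. Exposure lasted 18 h at 37 C. Signal: One-Glo luminescence.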
# Potency is the fitted concentration of half-maximal effect.
# Sequence of Luciferin 4-monooxygenase (Photinus pyralis) (P08659 whole entry, looked up): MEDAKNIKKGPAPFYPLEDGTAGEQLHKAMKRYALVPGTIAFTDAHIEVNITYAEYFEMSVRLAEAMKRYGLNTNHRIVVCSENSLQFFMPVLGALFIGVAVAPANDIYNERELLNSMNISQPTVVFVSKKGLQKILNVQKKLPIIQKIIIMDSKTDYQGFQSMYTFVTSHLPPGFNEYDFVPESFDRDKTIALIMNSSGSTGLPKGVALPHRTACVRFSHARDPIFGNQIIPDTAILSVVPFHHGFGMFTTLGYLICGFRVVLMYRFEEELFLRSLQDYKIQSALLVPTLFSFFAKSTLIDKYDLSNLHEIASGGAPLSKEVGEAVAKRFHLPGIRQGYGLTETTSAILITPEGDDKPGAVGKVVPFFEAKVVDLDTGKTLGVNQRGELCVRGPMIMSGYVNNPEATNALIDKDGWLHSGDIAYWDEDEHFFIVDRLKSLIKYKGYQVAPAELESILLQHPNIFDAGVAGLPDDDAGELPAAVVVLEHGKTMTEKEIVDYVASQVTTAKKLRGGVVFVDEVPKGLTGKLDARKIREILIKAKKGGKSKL
# Sequence of Thyrotropin receptor (Homo sapiens) (P16473 whole entry, looked up): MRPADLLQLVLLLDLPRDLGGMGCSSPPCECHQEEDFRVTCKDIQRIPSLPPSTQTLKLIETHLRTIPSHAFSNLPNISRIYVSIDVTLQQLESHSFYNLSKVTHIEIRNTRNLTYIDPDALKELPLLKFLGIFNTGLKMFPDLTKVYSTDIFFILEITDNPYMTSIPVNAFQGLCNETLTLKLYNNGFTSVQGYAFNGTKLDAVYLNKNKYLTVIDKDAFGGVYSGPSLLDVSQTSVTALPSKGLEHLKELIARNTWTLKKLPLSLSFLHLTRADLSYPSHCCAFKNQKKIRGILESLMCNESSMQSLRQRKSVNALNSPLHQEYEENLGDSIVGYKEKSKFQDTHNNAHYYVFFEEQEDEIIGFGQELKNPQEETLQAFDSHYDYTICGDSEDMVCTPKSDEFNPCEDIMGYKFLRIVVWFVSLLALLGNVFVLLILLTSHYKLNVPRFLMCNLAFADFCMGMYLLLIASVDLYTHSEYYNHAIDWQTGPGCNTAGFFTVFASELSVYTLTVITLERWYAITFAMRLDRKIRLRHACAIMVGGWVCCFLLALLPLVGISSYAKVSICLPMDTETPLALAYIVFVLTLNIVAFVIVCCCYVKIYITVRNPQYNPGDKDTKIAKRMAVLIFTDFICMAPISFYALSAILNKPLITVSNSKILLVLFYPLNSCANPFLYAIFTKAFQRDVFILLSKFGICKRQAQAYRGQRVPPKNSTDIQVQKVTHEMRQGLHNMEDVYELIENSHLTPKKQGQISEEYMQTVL
# Sequence of Nuclear receptor subfamily 1 group I member 3 (Homo sapiens) (Q14994 whole entry, looked up): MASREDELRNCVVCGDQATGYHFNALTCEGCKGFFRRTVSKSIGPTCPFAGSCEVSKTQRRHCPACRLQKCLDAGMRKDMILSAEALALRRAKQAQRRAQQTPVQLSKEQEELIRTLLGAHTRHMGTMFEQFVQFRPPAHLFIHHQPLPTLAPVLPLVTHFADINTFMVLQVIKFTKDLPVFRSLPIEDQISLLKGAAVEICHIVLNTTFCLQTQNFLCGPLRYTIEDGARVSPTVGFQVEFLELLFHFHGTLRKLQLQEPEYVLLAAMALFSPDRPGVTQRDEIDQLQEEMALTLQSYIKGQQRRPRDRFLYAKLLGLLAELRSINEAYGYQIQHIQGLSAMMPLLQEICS
smiles,measurement,setting,value
[Cl-].[Cl-].[Sn+2],Potency,[1],inactive
same,Potency,[2],inactive
same,Potency,[3],inactive
same,Potency,[4],inactive
same,Potency,[5],inactive
same,Potency,[6],inactive
CC(=O)[O-].CC(=O)[O-].CC(=O)[O-].[Sb+3],"activity change, negative = cytotoxicity",[1],2.3% [at 2.72 µM] (inactive)
same,"activity change, negative = cytotoxicity",[2],3.99% [at 3.27 µM] (inactive)
same,"viability change, negative = cytotoxic",[3],0.176% [at 3.27 µM] (inactive)
same,"viability change, negative = cytotoxic",[4],-15.6% [at 3.27 µM] (inactive)
same,"activity change, negative = cytotoxicity",[5],-10.2% [at 3.26 µM] (inactive)
same,"viability change, negative = cytotoxic",[6],3.7% [at 3.27 µM] (inactive)
O.O.O.O.O.O.O.O=S(=O)([O-])[O-].[Co+2],Potency,[1],inactive
same,Potency,[2],inactive
same,Potency,[3],inactive
same,Potency,[4],inactive
same,Potency,[5],inactive
same,Potency,[6],inactive
c1ccc(N=NNc2ccccc2)cc1,Potency,[1],inactive
same,Potency,[7],inactive
same,Potency,[8],3.17 µM (active) and 7.7 µM (active)
same,Potency,[3],39.9 µM (active) and 27.3 µM (active)
same,Potency,[9],6.54 µM (active) and 6.33 µM (active)
same,Potency,[4],inactive
same,Potency,[5],inactive
same,Potency,[10],inactive
same,Potency,[11],28.3 µM (active) and 27.3 µM (active)
same,Potency,[6],inactive
same,Potency,[12],25.2 µM (active) and inactive
same,Potency,[13],inactive
O.O.O.O.O.O.O=S(=O)([O-])[O-].[Ni+2],Potency,[1],inactive
same,Potency,[2],inactive
same,Potency,[3],inactive
same,Potency,[4],inactive
same,Potency,[5],inactive
same,Potency,[6],inactive
CC(=O)[O][Sn]([c]1ccccc1)([c]1ccccc1)[c]1ccccc1,Potency,[1],138 nM (active)
same,Potency,[2],7.7 µM (active)
same,Potency,[3],0.217 µM (active)
same,Potency,[9],2.24 µM (active)
same,Potency,[5],0.154 µM (active)
same,Potency,[10],0.0545 µM (active)
same,Potency,[11],inactive
same,Potency,[6],0.172 µM (active)
same,Potency,[12],inactive
Clc1ccc(C(c2ccc(Cl)cc2)C(Cl)Cl)cc1,Potency,[1],39.5 µM (active) and 38.9 µM (active)
same,Potency,[2],inactive
same,Potency,[9],inactive
same,Potency,[4],inactive
same,Potency,[5],inactive
same,Potency,[10],inactive
same,Potency,[11],49.3 µM (active) and 21.7 µM (active)
same,Potency,[6],inactive
same,Potency,[14],inactive
same,Potency,[12],inactive
same,Potency,[13],inactive
CCCCn1cc[n+](C)c1.[Cl][Fe-]([Cl])([Cl])[Cl],Potency,[1],inactive
same,Potency,[2],inactive
same,Potency,[3],inactive
same,Potency,[4],inactive
same,Potency,[5],inactive
same,Potency,[6],inactive
CCC[CH2][Sn]([CH2]CCC)([CH2]CCC)[O][Sn]([CH2]CCC)([CH2]CCC)[CH2]CCC,Potency,[1],479 nM (active)
same,Potency,[2],1.5 µM (active)
same,Potency,[3],1.06 µM (active)
same,Potency,[4],0.752 µM (active)
same,Potency,[5],0.947 µM (active)
same,Potency,[6],0.533 µM (active)
CN(C)c1ccc(N)cc1,Potency,[1],42600 nM (active)
same,Potency,[7],inactive
same,Potency,[8],596 nM (active)
same,Potency,[3],23.7 µM (active)
same,Potency,[9],1.74 µM (active)
same,Potency,[4],59.6 µM (active)
same,Potency,[5],53.2 µM (active)
same,Potency,[10],inactive
same,Potency,[11],9.45 µM (active)
same,Potency,[6],26.6 µM (active)
Cc1nn(-c2cc(NS(C)(=O)=O)c(Cl)cc2Cl)c(=O)n1C(F)F,Potency,[1],inactive
same,Potency,[2],inactive
same,Potency,[3],inactive
same,Potency,[9],inactive
same,Potency,[4],inactive
same,Potency,[5],inactive
same,Potency,[6],inactive
same,Potency,[14],inactive
same,Potency,[13],inactive
CC[C@]1(O)CC[C@H]2[C@@H]3CCC4=CCCC[C@@H]4[C@H]3CC[C@@]21C,Potency,[1],inactive
same,Potency,[2],inactive
same,Potency,[9],inactive
same,Potency,[4],inactive
same,Potency,[5],inactive
same,Potency,[11],inactive
same,Potency,[6],inactive
same,Potency,[14],inactive
same,Potency,[13],15 µM (active)
CC(=O)[O-].CC(=O)[O-].O.O.O.[Pb+2],Potency,[1],inactive
same,Potency,[2],inactive
same,Potency,[3],inactive
same,Potency,[4],inactive
same,Potency,[5],inactive
same,Potency,[6],inactive
CSC1=N[C@@](C)(c2ccccc2)C(=O)N1Nc1ccccc1,Potency,[1],inactive
same,Potency,[2],inactive
same,Potency,[3],inactive
same,Potency,[9],inactive
same,Potency,[5],inactive
same,Potency,[10],inactive
same,Potency,[11],19.3 µM (active)
same,Potency,[6],inactive
CC(C)Br,Potency,[1],inactive
same,Potency,[7],inactive
same,Potency,[3],inactive
same,Potency,[9],inactive
same,Potency,[4],inactive
same,Potency,[5],inactive
same,Potency,[11],inactive
same,Potency,[6],inactive
same,Potency,[13],inactive
N#Cc1c[nH]cc1-c1cccc2c1OC(F)(F)O2,Potency,[1],inactive
same,Potency,[2],inactive
same,Potency,[9],inactive
same,Potency,[4],inactive
same,Potency,[5],inactive
same,Potency,[14],19.3 µM (active)
same,Potency,[12],inactive
CCN(CC)Cc1nccn1-c1ccc([N+](=O)[O-])cc1C(=O)c1ccccc1Cl,Potency,[1],inactive
same,Potency,[2],inactive
same,Potency,[3],inactive
same,Potency,[9],inactive
same,Potency,[5],26.6 µM (active)
same,Potency,[6],inactive
same,Potency,[14],inactive
same,Potency,[12],inactive
same,Potency,[13],inactive
CNC(=O)O/N=C(\C)C(C)S(C)(=O)=O (centres undefined),Potency,[1],inactive
same,Potency,[2],inactive
same,Potency,[3],inactive
same,Potency,[9],inactive
same,Potency,[4],inactive
same,Potency,[5],inactive
same,Potency,[6],inactive
same,Potency,[12],inactive
same,Potency,[13],inactive
CCN1CCC2(CC1)COc1cc3c(cc12)N(C(=O)c1ccc(-c2ccc(-c4nnc(C)o4)cc2C)cc1)CC3,Potency,[1],3590 nM (active)
same,Potency,[7],56.4 µM (active)
same,Potency,[3],17.8 µM (active)
same,Potency,[9],inactive
same,Potency,[4],44.8 µM (active)
same,Potency,[5],50.2 µM (active)
same,Potency,[10],44.8 µM (active)
same,Potency,[11],inactive
same,Potency,[6],17.8 µM (active)
same,Potency,[14],7.96 µM (active)
